# Test results from PMC7862700, “An all-to-all approach to the identification of sequence-specific readers for epigenetic DNA modifications on cytosine”.
# Columns and labels:
# Assay in all cases: DAPPL (digital affinity profiling via proximity ligation, sequencing); 10 mM Tris-HCl pH 7.5, 50 mM NaCl, 1 mM DTT, 4% glycerol, room temperature, 30 min; GST-TFs on glutathione beads, 16-mer random dsDNA library, 0.1% formaldehyde crosslink after washing; high values mean tight binding
# [1] = target: ETV5 (Homo sapiens, UniProt P41161 1-510); conditions: protein: recombinant; tags: N-terminal GST; dsDNA, one strand shown
# ETV5, sequence (P41161 whole entry, the tested form may be a part): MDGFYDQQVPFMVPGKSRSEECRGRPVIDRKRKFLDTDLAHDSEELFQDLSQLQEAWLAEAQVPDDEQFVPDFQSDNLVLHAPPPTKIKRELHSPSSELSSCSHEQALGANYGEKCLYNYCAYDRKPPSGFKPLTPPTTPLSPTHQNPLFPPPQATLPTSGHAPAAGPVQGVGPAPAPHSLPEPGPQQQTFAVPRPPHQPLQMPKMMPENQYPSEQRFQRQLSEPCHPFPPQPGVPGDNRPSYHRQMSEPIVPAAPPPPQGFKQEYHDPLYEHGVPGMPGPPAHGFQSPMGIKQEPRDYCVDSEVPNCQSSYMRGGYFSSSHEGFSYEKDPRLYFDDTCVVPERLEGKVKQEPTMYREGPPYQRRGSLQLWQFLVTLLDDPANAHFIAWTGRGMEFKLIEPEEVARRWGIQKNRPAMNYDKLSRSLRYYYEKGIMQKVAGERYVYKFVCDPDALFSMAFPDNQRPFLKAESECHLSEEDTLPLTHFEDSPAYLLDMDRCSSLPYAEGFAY
# In short: (§1)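 Pools of DNA-barcoded human transcription factors, expressed in yeast as GST fusions on glutathione beads and combined with a tag-only sample, were incubated with 200 nmole of a 16-mer random double-stranded DNA library. Incubation took 30 min at room temperature in Tris/NaCl/DTT/glycerol buffer and was followed by washing, 0.1% formaldehyde crosslinking, proximity ligation (BsaI/T4 ligase, 1 h, 37 °C), PCR amplification and sequencing on an Illumina NextSeq500. Binding signal is the ratio of a hexamer's read frequency for a factor to its frequency for the tag-only sample.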
# [2] = target: HSF1 (Homo sapiens, UniProt Q00613 1-529); conditions: protein: recombinant; tags: N-terminal GST; chain copies: 3; dsDNA, one strand shown
# HSF1, sequence (Q00613 whole entry): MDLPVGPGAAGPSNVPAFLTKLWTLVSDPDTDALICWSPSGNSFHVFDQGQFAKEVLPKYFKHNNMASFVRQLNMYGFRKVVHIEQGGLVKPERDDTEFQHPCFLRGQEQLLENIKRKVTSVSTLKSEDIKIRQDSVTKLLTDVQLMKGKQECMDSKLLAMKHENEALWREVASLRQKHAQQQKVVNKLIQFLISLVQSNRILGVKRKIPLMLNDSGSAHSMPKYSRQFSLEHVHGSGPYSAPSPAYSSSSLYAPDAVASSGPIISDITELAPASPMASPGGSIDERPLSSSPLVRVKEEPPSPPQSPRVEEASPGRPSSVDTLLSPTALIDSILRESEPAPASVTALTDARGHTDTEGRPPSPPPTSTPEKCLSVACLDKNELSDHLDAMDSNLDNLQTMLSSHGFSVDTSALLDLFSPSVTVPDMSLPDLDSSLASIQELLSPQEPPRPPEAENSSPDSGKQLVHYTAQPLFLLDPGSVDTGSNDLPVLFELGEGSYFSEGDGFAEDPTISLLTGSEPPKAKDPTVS
# In short: as §1
# [3] = target: T1, SPIC (Homo sapiens, UniProt Q8N5J4 1-248); conditions: protein: recombinant; tags: N-terminal GST; dsDNA, one strand shown
# T1 sequence: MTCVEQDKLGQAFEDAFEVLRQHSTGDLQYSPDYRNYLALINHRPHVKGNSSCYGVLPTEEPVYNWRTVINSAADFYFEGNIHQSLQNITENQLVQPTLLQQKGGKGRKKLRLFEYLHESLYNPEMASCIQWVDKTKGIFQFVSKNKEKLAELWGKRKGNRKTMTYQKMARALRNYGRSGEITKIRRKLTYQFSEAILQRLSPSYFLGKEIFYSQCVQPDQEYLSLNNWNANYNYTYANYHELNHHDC
# In short: as §1
# [4] = target: ELF4 (Homo sapiens, UniProt Q99607 1-663); conditions: protein: recombinant; tags: N-terminal GST; dsDNA, one strand shown
# ELF4, sequence (Q99607 whole entry): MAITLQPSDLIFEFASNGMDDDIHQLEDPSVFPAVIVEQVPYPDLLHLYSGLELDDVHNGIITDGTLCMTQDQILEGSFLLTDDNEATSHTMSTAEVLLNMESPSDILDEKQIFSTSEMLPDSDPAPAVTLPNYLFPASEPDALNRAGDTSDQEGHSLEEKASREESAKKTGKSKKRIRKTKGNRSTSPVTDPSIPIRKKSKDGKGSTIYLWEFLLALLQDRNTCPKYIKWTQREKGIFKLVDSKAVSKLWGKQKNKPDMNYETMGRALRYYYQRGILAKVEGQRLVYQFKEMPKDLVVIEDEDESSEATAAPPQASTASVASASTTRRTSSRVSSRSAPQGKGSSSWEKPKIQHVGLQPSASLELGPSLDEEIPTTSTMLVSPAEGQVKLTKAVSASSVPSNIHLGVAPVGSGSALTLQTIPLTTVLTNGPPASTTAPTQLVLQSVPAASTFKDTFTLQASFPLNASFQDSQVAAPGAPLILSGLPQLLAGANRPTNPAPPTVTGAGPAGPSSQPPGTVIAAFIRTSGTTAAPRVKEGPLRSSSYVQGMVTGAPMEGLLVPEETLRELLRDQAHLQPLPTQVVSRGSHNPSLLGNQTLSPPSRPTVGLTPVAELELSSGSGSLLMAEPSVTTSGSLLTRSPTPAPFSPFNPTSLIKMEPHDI
# In short: as §1
# [5] = target: T2, ELK4 (Homo sapiens, UniProt P28324-2 1-405); conditions: protein: recombinant; tags: N-terminal GST; dsDNA, one strand shown
# T2 sequence: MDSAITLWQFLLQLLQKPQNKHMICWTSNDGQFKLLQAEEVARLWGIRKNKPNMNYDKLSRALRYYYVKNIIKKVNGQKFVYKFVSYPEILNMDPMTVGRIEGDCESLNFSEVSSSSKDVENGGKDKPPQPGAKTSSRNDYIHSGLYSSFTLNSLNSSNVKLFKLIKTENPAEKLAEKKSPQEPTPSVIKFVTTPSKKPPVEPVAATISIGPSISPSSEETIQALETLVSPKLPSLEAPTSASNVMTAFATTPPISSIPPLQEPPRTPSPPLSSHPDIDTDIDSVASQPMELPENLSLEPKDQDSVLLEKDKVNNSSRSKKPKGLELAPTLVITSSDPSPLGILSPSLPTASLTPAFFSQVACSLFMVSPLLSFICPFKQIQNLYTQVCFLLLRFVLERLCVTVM
# In short: as §1
# [6] = target: T3, ETV2 (Homo sapiens, UniProt O00321 1-342); conditions: protein: recombinant; tags: N-terminal GST; dsDNA, one strand shown
# T3 sequence: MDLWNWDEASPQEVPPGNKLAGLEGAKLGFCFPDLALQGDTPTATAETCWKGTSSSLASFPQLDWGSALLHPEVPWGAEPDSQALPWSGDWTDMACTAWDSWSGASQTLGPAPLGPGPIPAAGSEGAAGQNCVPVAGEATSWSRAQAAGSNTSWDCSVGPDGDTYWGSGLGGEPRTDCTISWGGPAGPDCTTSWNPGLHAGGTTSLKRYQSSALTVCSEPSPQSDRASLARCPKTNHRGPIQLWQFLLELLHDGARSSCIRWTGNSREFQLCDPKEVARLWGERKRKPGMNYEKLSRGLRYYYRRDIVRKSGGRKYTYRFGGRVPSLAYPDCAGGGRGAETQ
# In short: as §1
# [7] = target: T4, ELF3 (Homo sapiens, UniProt P78545 1-371); conditions: protein: recombinant; tags: N-terminal GST; dsDNA, one strand shown
# T4 sequence: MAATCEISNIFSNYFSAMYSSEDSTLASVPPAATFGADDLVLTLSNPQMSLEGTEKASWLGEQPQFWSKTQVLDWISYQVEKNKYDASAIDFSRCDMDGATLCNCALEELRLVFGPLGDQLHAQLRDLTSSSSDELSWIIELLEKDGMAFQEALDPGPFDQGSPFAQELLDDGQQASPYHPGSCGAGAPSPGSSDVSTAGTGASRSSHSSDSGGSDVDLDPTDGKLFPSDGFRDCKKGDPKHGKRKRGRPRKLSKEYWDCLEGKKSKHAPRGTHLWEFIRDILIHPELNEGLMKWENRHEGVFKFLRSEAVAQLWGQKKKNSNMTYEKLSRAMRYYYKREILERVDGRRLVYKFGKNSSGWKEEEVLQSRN
# In short: as §1
# [8] = target: CRX (Homo sapiens, UniProt O43186 1-299); conditions: protein: recombinant; tags: N-terminal GST; dsDNA, one strand shown
# CRX, sequence (O43186 whole entry): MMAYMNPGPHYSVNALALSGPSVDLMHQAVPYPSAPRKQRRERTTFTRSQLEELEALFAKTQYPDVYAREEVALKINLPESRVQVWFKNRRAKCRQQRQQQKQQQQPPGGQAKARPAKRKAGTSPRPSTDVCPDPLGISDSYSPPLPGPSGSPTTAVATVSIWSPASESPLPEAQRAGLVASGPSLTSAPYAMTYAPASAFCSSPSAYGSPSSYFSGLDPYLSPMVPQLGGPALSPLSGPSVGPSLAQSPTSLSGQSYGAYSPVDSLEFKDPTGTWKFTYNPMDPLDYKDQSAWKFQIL
# In short: as §1
# [9] = target: ETV1 (Homo sapiens, UniProt P50549 1-477); conditions: protein: recombinant; tags: N-terminal GST; dsDNA, one strand shown
# ETV1, sequence (P50549 whole entry): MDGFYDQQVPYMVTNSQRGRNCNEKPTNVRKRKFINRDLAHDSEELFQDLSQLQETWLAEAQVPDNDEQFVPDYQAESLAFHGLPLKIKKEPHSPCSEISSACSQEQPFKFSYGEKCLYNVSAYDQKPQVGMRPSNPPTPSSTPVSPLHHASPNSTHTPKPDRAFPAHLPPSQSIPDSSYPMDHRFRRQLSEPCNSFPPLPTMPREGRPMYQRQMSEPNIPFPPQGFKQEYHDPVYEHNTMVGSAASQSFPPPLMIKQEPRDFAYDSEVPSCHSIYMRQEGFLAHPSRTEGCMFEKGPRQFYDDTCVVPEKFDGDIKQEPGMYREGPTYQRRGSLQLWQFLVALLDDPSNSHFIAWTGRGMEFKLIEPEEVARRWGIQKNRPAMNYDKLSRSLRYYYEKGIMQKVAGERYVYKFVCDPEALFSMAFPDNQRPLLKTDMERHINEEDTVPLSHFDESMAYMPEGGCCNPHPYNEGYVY
# In short: as §1
# [10] = target: T5, ERF (Homo sapiens, UniProt P50548 1-548); conditions: protein: recombinant; tags: N-terminal GST; dsDNA, one strand shown
# T5 sequence: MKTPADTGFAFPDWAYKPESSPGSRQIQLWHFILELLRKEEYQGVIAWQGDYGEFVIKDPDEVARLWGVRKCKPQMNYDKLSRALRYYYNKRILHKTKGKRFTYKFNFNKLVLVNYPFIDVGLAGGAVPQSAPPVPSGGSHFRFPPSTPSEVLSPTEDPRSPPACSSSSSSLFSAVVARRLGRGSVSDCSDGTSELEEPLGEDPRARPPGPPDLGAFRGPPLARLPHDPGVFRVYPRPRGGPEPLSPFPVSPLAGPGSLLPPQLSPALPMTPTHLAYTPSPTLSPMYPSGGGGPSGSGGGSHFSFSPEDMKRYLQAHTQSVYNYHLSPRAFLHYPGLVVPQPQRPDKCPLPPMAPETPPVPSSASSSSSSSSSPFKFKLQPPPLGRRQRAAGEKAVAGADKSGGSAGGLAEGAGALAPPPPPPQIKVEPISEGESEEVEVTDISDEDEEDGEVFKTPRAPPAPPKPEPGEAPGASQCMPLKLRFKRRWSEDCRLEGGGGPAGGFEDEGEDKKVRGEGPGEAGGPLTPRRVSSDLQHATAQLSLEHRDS
# In short: as §1
# [11] = target: T6, ETV3L (Homo sapiens, UniProt Q6ZN32 1-361); conditions: protein: recombinant; tags: N-terminal GST; dsDNA, one strand shown
# T6 sequence: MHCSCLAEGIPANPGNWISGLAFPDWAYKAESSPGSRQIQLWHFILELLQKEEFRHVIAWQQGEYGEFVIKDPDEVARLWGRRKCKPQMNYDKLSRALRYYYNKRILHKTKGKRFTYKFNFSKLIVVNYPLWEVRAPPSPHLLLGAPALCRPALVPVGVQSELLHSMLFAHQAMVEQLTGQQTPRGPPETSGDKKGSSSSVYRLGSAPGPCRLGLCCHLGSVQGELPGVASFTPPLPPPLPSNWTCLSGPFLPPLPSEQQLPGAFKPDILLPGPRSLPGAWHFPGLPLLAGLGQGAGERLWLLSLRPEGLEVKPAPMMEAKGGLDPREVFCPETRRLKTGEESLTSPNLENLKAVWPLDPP
# In short: as §1
# [12] = target: T7, ETS2 (Homo sapiens, UniProt P15036 1-469); conditions: protein: recombinant; tags: N-terminal GST; dsDNA, one strand shown
# T7 sequence: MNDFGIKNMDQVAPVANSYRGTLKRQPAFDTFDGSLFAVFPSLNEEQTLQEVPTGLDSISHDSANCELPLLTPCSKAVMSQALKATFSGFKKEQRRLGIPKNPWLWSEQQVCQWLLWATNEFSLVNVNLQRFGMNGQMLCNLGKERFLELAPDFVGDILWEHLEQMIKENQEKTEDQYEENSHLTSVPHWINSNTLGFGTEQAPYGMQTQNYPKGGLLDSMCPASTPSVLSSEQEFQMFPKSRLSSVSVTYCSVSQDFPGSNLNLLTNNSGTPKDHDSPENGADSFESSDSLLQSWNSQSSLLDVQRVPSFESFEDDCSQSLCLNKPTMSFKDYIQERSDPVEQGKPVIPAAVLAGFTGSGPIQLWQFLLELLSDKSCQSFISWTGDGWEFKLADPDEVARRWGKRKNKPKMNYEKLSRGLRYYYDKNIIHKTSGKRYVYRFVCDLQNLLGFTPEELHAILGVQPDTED
# In short: as §1
# [13] = target: T8, SPDEF (Homo sapiens, UniProt O95238 1-335); conditions: protein: recombinant; tags: N-terminal GST; dsDNA, one strand shown
# T8 sequence: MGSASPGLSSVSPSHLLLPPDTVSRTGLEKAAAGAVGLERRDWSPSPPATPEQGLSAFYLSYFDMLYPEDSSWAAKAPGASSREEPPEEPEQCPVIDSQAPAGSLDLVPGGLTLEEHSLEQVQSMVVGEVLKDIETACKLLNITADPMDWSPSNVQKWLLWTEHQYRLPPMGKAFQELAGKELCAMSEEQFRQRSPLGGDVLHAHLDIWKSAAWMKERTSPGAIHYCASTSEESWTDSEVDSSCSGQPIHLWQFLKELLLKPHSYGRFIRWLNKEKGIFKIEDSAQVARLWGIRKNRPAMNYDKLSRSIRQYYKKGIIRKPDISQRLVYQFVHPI
# In short: as §1
# [14] = target: T9, ETV7 (Homo sapiens, UniProt Q9Y603 1-341); conditions: protein: recombinant; tags: N-terminal GST; dsDNA, one strand shown
# T9 sequence: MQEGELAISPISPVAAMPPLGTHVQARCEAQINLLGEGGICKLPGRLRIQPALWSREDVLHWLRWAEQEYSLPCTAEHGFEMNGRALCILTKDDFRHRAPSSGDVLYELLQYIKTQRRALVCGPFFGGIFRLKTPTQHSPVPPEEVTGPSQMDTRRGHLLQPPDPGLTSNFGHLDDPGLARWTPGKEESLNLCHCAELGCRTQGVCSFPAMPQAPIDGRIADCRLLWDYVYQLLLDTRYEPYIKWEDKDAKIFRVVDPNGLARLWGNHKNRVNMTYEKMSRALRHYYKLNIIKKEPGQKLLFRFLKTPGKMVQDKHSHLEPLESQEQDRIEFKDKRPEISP
# In short: as §1
# [15] = target: T10, ELF5 (Homo sapiens, UniProt Q9UKW6-2 1-255); conditions: protein: recombinant; tags: N-terminal GST; dsDNA, one strand shown
# T10 sequence: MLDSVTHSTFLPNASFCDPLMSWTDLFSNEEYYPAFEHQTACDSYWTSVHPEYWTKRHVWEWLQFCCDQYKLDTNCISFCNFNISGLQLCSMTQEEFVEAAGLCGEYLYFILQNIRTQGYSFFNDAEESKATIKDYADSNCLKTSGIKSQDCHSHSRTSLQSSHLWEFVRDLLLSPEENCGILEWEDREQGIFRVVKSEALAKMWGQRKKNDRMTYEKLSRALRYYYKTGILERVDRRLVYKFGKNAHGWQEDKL
# In short: as §1
# [16] = target: T11, ETV3 (Homo sapiens, UniProt P41162-2 1-143); conditions: protein: recombinant; tags: N-terminal GST; dsDNA, one strand shown
# T11 sequence: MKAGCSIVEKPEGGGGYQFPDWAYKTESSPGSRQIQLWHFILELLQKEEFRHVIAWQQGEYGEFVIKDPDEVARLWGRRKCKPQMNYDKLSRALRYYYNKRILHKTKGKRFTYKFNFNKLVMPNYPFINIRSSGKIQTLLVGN
# In short: as §1
# [17] = target: ETV6 (Homo sapiens, UniProt P41212 1-452); conditions: protein: recombinant; tags: N-terminal GST; dsDNA, one strand shown
# ETV6, sequence (P41212 whole entry): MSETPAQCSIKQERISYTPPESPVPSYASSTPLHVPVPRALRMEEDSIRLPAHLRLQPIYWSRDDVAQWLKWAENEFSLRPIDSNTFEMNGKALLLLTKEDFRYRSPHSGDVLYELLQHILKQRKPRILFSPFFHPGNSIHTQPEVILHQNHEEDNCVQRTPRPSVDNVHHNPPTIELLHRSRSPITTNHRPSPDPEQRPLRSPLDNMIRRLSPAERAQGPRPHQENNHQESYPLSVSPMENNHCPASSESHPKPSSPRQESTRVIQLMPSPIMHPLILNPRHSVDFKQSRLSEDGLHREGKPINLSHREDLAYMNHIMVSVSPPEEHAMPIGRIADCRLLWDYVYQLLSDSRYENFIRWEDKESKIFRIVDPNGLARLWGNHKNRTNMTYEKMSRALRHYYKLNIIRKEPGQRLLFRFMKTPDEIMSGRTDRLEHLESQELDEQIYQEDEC
# In short: as §1
sequence,measurement,setting,value
TAGAAG,binding signal,[1],"1.08 fold enrichment (6-mer frequency, TF over GST control)"
same,binding signal,[2],"2.77 fold enrichment (6-mer frequency, TF over GST control)"
same,binding signal,[3],"1.31 fold enrichment (6-mer frequency, TF over GST control)"
same,binding signal,[4],"1.19 fold enrichment (6-mer frequency, TF over GST control)"
same,binding signal,[5],"1.16 fold enrichment (6-mer frequency, TF over GST control)"
same,binding signal,[6],"1.18 fold enrichment (6-mer frequency, TF over GST control)"
same,binding signal,[7],"1.18 fold enrichment (6-mer frequency, TF over GST control)"
same,binding signal,[8],"1.72 fold enrichment (6-mer frequency, TF over GST control)"
same,binding signal,[9],"1.06 fold enrichment (6-mer frequency, TF over GST control)"
same,binding signal,[10],"1.42 fold enrichment (6-mer frequency, TF over GST control)"
same,binding signal,[11],"1.17 fold enrichment (6-mer frequency, TF over GST control)"
same,binding signal,[12],"1.12 fold enrichment (6-mer frequency, TF over GST control)"
same,binding signal,[13],"1.06 fold enrichment (6-mer frequency, TF over GST control)"
same,binding signal,[14],"1.24 fold enrichment (6-mer frequency, TF over GST control)"
same,binding signal,[15],"1.12 fold enrichment (6-mer frequency, TF over GST control)"
same,binding signal,[16],"1.12 fold enrichment (6-mer frequency, TF over GST control)"
same,binding signal,[17],"1.17 fold enrichment (6-mer frequency, TF over GST control)"
